Experimental data: PubChem BioAssay (Tox21)
Several values for one entry are separate records, joined by “and”; a condition that tells them apart may be missing. Identical values can stand only once. Inconclusive results are not listed. Activity calls are given as the source filed them. Unless noted, calls follow the shape of the dose curve; as a rule, active = well fitted curve in the direction sought with a large enough effect in the repeat runs; inconclusive = weak or mixed curves; inactive = no such curve, though single readings can be large; an effect the other way counts as inactive or inconclusive.

What was measured:
[1] = qHTS assay for small molecule agonists of the p53 signaling pathway (AID 651631; calls by dose curve; also: nearly all actives have a fitted effect of over 15% in size)
Summary of the method: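 HCT-116 p53RE-bla reporter line, 16 h compound treatment at 37 °C, then fluorescence after 2 h with B/G FRET substrate.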

[2] = qHTS assay for small molecules that induce genotoxicity in human embryonic kidney cells expressing luciferase-tagged ATAD5 (AID 651632); also: nearly all actives have a fitted effect of over 15% in size
Summary of the method: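 Increased luciferase signal from ATAD5-tagged reporter cells indicates DNA-damage-driven ATAD5 induction. HEK293T cells are treated for 16 hr at 37C before detection with Amplite.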

[3] = qHTS assay for small molecule agonists of the p53 signaling pathway - cell viability (AID 651633; calls by dose curve;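 also: p53RE-bla HCT reporter cells with a stable beta-lactamase p53 reporter; nearly all actives have a fitted effect of over 30% in size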)
Summary of the method: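 Viability counter-read: CellTiter-Glo luminescence (30 min, room temperature) in the same p53RE-bla plates. These plates had been exposed to compounds for 16 h at 37 C.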

[4] = qHTS assay for small molecules that induce genotoxicity in human embryonic kidney cells expressing luciferase-tagged ATAD5 - cell viability (AID 651634; calls by dose curve; also: nearly all actives have a fitted effect of over 25% in size)
Summary of the method: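 Cytotoxicity counterscreen in HEK293T cells bearing an ATAD5-luciferase reporter: live-cell protease activity measured by CellTiter-Fluor fluorescence after 15.5 hr compound exposure.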

[5] = qHTS assay for small molecule disruptors of the mitochondrial membrane potential - cell viability (AID 720634; calls by dose curve;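 also: human HepG2 liver cancer cells; nearly all actives have a fitted effect of over 20% in size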)
Summary of the method: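 After overnight attachment at 37 C, HepG2 cells received compound or DMSO vehicle for 1 hr. Viability is then taken from ATP-driven luminescence following a 30 min room-temperature CellTiter-Glo step.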

[6] = qHTS assay for small molecule disruptors of the mitochondrial membrane potential (AID 720635)
Summary of the method: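 Mitochondrial membrane potential tracked with Mito-MPS dye, red aggregates (ex 540/em 590 nm) against green monomers (ex 490/em 535 nm). Compound treatment 1 hr at 37C, dye 30 min in HepG2.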

[7] = qHTS assay to test for compound auto fluorescence at 590 nm (red) in HepG2 cells (AID 720674)
Summary of the method: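 1 hr compound incubation on HepG2 cells, 37 C, 5% CO2; plate read ex 540 nm / em 590 nm; intensities reported as Rose Bengal sodium equivalents.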

[8] = qHTS assay to test for compound auto fluorescence at 535 nm (green) in HepG2 cells (AID 720675)
[9] = qHTS assay to test for compound auto fluorescence at 460 nm (blue) in HEK293 cells (AID 720678)
Summary of the method: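 Blue read-out at excitation 405 nm and emission 460 nm follows overnight compound exposure of HEK293 cells at 37C in 5% CO2. Activity is given as auto fluorescence equivalency to triamterene.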

[10] = qHTS assay to test for compound auto fluorescence at 460 nm (blue) in HEK293 cell free culture (AID 720681)
Summary of the method: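 Blue fluorescence (Ex 405/Em 460 nm, triamterene-equivalent) was read immediately after pin transfer of compound or DMSO into medium (DMEM, 10% FBS) without cells.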

[11] = qHTS assay to test for compound auto fluorescence at 535 nm (green) in HEK293 cell free culture (AID 720682)
Summary of the method: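 Steps: dispense DMEM/10% FBS into empty wells; pin in compound or DMSO; measure fluorescence at 485/535 nm. Values are fluorescein equivalents.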

[12] = qHTS assay to test for compound auto fluorescence at 590 nm (red) in HEK293 cell free culture (AID 720683)
Summary of the method: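 Red-channel autofluorescence of compounds in culture medium (DMEM, 10% FBS), no cells, measured at 540/590 nm. Rose Bengal sodium is the reference fluorophore for equivalence.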

[13] = qHTS assay to test for compound auto fluorescence at 590 nm (red) in HepG2 cell free culture (AID 720684)
Summary of the method: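 Plate contents were MEM with 10% FBS plus test compound or DMSO, no cells. Fluorescence was recorded with 540 nm excitation and 590 nm emission.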

[14] = qHTS assay to test for compound auto fluorescence at 460 nm (blue) in HepG2 cell free culture (AID 720685)
Summary of the method: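 Compound (23 nL) or DMSO pinned into cell-free MEM with 10% FBS; blue fluorescence read at 405/460 nm excitation/emission, expressed as auto-fluorescence equivalency to triamterene.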

[15] = qHTS assay to test for compound auto fluorescence at 535 nm (green) in HepG2 cell free culture (AID 720686)
[16] = qHTS assay to test for compound auto fluorescence at 460 nm (blue) in HepG2 cells (AID 720687)
Summary of the method: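 Blue-channel autofluorescence (Ex/Em 405/460 nm, triamterene-equivalent) was measured after 1 hr compound exposure at 37 C, 5% CO2. Cells were HepG2, plated overnight at 37 C in MEM plus 10% FBS.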

[17] = target: Glucocorticoid receptor (Homo sapiens) (UniProt P04150); experiment: qHTS assay to identify small molecule agonists of the glucocorticoid receptor (GR) signaling pathway (AID 720691; active = well fitted activation curve with a large enough effect in the signal ratio in the repeat runs, not every such curve was filed as active; the % refers to the signal ratio)
Summary of the method: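 Agonist mode in a HeLa line carrying a GRE-controlled beta-lactamase reporter. Compounds act for 18 h at 37 C before a 2 h room-temperature FRET substrate step and fluorescence reading.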

[18] = target: Glucocorticoid receptor (Homo sapiens) (UniProt P04150); experiment: qHTS assay to identify small molecule antagonists of the glucocorticoid receptor (GR) signaling pathway (AID 720692; active = well fitted inhibition curve with a large enough effect in the signal ratio in the repeat runs, not every such curve was filed as active; the % refers to the signal ratio)
Summary of the method: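 Cells plated, rested 4 h at 37 C/5% CO2; compounds in DMSO pin-transferred; dexamethasone added to 5 nM final; 18 h at 37 C; B/G FRET substrate added, 2 h room temperature; fluorescence measured.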

[19] = qHTS assay to identify small molecule antagonists of the glucocorticoid receptor (GR) signaling pathway - cell viability counter screen (AID 720693); also: nearly all actives have a fitted effect of over 55% in size
[20] = qHTS assay for identifying genotoxic compounds that show differential cytotoxicity against isogenic chicken DT40 cell lines with known DNA damage response pathways - wild type cell line (AID 743012); also: nearly all actives have a fitted effect of over 60% in size
Summary of the method: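 Cells (DT40 wild type, 300/well) are treated with DMSO-dissolved compounds after a ~0.5 h pre-incubation and kept 40 h at 37 C/5% CO2. Viability is then measured by CellTiter-Glo luminescence following 30 min at room temperature.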

[21] = qHTS assay for identifying genotoxic compounds that show differential cytotoxicity against isogenic chicken DT40 cell lines with known DNA damage response pathways - Rev3 mutant cell line (AID 743014); also: nearly all actives have a fitted effect of over 55% in size
[22] = qHTS assay for identifying genotoxic compounds that show differential cytotoxicity against isogenic chicken DT40 cell lines with known DNA damage response pathways - Rad54/Ku70 mutant cell line (AID 743015); also: nearly all actives have a fitted effect of over 60% in size
[23] = qHTS assay to identify small molecule antagonists of the androgen receptor (AR) signaling pathway - cell viability counter screen (AID 743033; also: nearly all actives have a fitted effect of over 45% in size)
[24] = qHTS assay to identify small molecule antagonists of the androgen receptor (AR) signaling pathway using the MDA cell line - cell viability counter screen (AID 743041; also: nearly all actives have a fitted effect of over 45% in size)
Summary of the method: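 R1881-driven MDA-kb2 AR-luc cells, 3,000/well, were dosed with library compounds for 16 h; cell health came from CellTiter-Fluor fluorescence in the reporter wells.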

[25] = qHTS assay to identify small molecule antagonists of the thyroid receptor (TR) signaling pathway - cell viability counter screen (AID 743064); also: nearly all actives have a fitted effect of over 50% in size
Summary of the method: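 Plate GH3.TRE-Luc cells; incubate 4 h at 37 °C; add compound, then T3 to 1 nM final; incubate 23.5 h; add CellTiter-Fluor; incubate 30 min at 37 °C, 5% CO2; read fluorescence.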

[26] = qHTS assay to identify small molecule antagonists of the thyroid receptor (TR) signaling pathway (AID 743065); also: nearly all actives have a fitted effect of over 55% in size
Summary of the method: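 Antagonism measured as loss of luciferase signal in GH3 cells stably carrying a TRE-luciferase reporter, co-treated with compound and T3 (1 nM final) for 23.5 h at 37 C. Viability was read in the same well by CellTiter-Fluor.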

[27] = tested on: thyroid hormone receptor (rat, GH3 cells); experiment: qHTS assay to identify small molecule agonists of the thyroid receptor (TR) signaling pathway (AID 743066; calls by dose curve)
[28] = qHTS assay to identify small molecule antagonists of the estrogen receptor alpha (ER-alpha) signaling pathway - cell viability counter screen (AID 743074; calls by dose curve;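 also: HEK293 cells carrying ER-alpha-UAS-bla reporter stimulated with 17beta-estradiol; nearly all actives have a fitted effect of over 45% in size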)
[29] = qHTS assay to identify small molecule antagonists of the estrogen receptor alpha (ER-alpha) signaling pathway using the BG1 cell line - cell viability counter screen (AID 743081);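 also: compound given together with 17beta-estradiol as the ER stimulus; nearly all actives have a fitted effect of over 45% in size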
[30] = qHTS assay to identify small molecule antagonists of the estrogen related receptor (ERR) signaling pathway from Tox21 library - cell viability counter screen (AID 1224834); also: nearly all actives have a fitted effect of over 30% in size
Summary of the method: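 Cytotoxicity of test substances is gauged in the same ERR cells used for the antagonist screen, after 17.5 h of compound treatment at 37 C, by CellTiter-Fluor fluorescence measured after 30 min.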

[31] = qHTS assay to identify small molecule antagonists of the estrogen related receptor signaling pathway with the pleiotropic PPARgamma coactivator (PGC) from Tox21 10K library - cell viability counter screen (AID 1224840; active = well fitted cell-killing curve with a large enough effect in the repeat runs, not every such curve was filed as active; also: nearly all actives have a fitted effect of over 40% in size)
Summary of the method: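 Step one, plate 2,000 PGC/ERR cells per well; step two, incubate 6 h at 37 C/5% CO2; step three, pin-transfer compounds; step four, incubate 17.5 h; step five, add CellTiter-Fluor and read fluorescence after 30 min.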

[32] = qHTS assay to identify small molecule antagonists of the estrogen related receptor signaling pathway with the pleiotropic PPARgamma coactivator (PGC) from Tox21 10K library (AID 1224841; call rule not given here; also: actives are mostly falling curves and most rising ones were filed inactive; nearly all actives have a fitted effect of over 50% in size)
Summary of the method: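 Antagonism in this quantitative HTS is taken from loss of luciferase signal in PGC/ERR cells. Cells (2,000/well) are treated with compounds in DMSO after a 6 h settling period and read by One-Glo luminescence after 18 h.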

[33] = qHTS assay to identify small molecule agonists of the estrogen related receptor signaling pathway with the pleiotropic PPARgamma coactivator (PGC) from Tox21 10K library (AID 1224842); also: nearly all actives have a fitted effect of over 15% in size
Summary of the method: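 Luminescence from One-Glo (30 min, room temperature) measured after PGC/ERR cells had 18 h at 37 C with pinned compound (23 nL in DMSO). Cells had been seeded at 2,000 per well and pre-incubated 6 h.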

[34] = qHTS assay to identify small molecule agonists of the estrogen related receptor (ERR) signaling pathway from Tox21 library (AID 1224849; calls by dose curve; also: nearly all actives have a fitted effect of over 15% in size); details: ERR reporter cell line, ONE-Glo luciferase, 18 h; at 92.4 µM (top of the series) unless noted
Summary of the method: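 Agonist signal is luciferase luminescence from an ERR reporter cell line treated 18 h at 37 C with DMSO-dissolved compounds, read 30 min after ONE-Glo addition at room temperature.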

[35] = qHTS assay to identify small molecule antagonists of the estrogen receptor alpha (ER-alpha) signaling pathway using the BG1 cell line in the presence of 0.1 nM 17-beta-estradiol - cell viability counter screen (AID 1259241); also: nearly all actives have a fitted effect of over 40% in size
Summary of the method: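 The cell line endogenously expresses full-length ER-alpha and carries four EREs driving luciferase. Cells are cultured 5 days hormone-free, treated 22 hr with compounds and 0.1 nM estradiol, then viability is read by fluorescence.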

[36] = qHTS assay to identify small molecule antagonists of the androgen receptor (AR) signaling pathway using the MDA cell line in the presence of 0.5 nM R1881 - cell viability counter screen (AID 1259242); also: nearly all actives have a fitted effect of over 45% in size
Summary of the method: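 Cytotoxicity toward MDA-kb2 cells is measured by CellTiter-Fluor live-cell protease fluorescence after 16 hr compound exposure at 37C in the presence of 0.5 nM R1881 stimulator.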

[37] = target: Nuclear receptor subfamily 1 group I member 2 (Homo sapiens) (UniProt O75469); experiment: Human pregnane X receptor (PXR) small molecule agonists, qHTS assay (AID 1346982); also: nearly all actives have a fitted effect of over 35% in size
Summary of the method: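 Agonist mode qHTS: PXR-Luc HepG2 cells plated 5 hr before DMSO-dissolved compounds were pinned in, cultured 24 hr at 37 C, 5% CO2; ONE-Glo luminescence readout.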

[38] = target: Acetylcholinesterase (Homo sapiens) (UniProt P22303); experiment: Acetylcholinesterase (AChE) small molecule antagonists: colormetric cell-based qHTS assay (AID 1347395; calls by dose curve; also: nearly all actives have a fitted effect of over 30% in size)
Summary of the method: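 Endogenous AChE of human neuroblastoma SH-SY5Y cells was measured with an Ellman-type DTNB/acetylthiocholine mix. Compound pretreatment lasted 30 min at 37 C; substrate reaction ran 90 min at 37 C.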

[39] = target: Acetylcholinesterase (Homo sapiens) (UniProt P22303); experiment: Acetylcholinesterase (AChE) small molecule antagonists: enzyme-based qHTS assay (AID 1347397; calls by dose curve; also: nearly all actives have a fitted effect of over 55% in size); details: Potency: AChE enzyme activity inhibition; outcome: AChE enzyme activity inhibition
Summary of the method: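 Absorbance-based detection of thiocholine with DTNB served as the read-out. Recombinant human AChE was exposed to compound for 30 min at RT before a 10 min RT incubation with acetylthiocholine.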

[40] = target: Acetylcholinesterase (Homo sapiens) (UniProt P22303); experiment: Acetylcholinesterase (AChE) small molecule antagonists: fluorescence cell-based qHTS assay (AID 1347398; calls by dose curve; also: nearly all actives have a fitted effect of over 50% in size); details: Potency: AChE activity; outcome: AChE activity
Summary of the method: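 Fluorimetric cell-based assay: intact SH-SY5Y cells, 30 min compound preincubation at 37 C, acetylthiocholine substrate with thiol probe Thiolite Green, 40 min RT development, fluorescence 490/520 nm.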

[41] = target: Acetylcholinesterase (Homo sapiens) (UniProt P22303); experiment: Acetylcholinesterase (AChE) small molecule antagonists: enzyme-based qHTS assay with human liver microsomes (AID 1347399; calls by dose curve; also: nearly all actives have a fitted effect of over 60% in size); details: Potency: qHTS inhibition; outcome: qHTS inhibition
Summary of the method: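 Recombinant human AChE (50 mU/mL in the enzyme mix) and human liver microsomes (0.25 mg/mL final) were preincubated with compound and NADPH (0.25 mg/mL final) for 30 min at 37 C. Acetylthiocholine/DTNB was then added; thiocholine was read colorimetrically after 10 min at room temperature.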
% is scaled to controls: 0 for no effect and ±100 for the full control effect.

Chain of Acetylcholinesterase (Homo sapiens) (P22303 whole entry, looked up): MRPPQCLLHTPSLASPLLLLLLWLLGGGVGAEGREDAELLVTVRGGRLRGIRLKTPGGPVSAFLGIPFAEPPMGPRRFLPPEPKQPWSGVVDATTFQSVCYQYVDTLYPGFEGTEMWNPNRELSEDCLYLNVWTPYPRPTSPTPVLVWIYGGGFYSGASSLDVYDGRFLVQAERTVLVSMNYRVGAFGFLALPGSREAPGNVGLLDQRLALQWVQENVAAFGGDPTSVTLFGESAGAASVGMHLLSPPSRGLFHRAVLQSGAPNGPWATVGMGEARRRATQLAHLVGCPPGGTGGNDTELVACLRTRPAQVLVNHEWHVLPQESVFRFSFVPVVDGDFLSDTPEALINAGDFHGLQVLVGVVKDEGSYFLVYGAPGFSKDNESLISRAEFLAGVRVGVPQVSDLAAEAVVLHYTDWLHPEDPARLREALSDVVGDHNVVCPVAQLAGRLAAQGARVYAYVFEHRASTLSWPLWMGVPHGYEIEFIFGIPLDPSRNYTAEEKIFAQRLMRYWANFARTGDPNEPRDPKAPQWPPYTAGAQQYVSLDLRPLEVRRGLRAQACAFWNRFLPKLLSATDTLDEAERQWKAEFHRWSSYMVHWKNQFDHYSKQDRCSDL
Chain of Glucocorticoid receptor (Homo sapiens) (P04150 whole entry, looked up): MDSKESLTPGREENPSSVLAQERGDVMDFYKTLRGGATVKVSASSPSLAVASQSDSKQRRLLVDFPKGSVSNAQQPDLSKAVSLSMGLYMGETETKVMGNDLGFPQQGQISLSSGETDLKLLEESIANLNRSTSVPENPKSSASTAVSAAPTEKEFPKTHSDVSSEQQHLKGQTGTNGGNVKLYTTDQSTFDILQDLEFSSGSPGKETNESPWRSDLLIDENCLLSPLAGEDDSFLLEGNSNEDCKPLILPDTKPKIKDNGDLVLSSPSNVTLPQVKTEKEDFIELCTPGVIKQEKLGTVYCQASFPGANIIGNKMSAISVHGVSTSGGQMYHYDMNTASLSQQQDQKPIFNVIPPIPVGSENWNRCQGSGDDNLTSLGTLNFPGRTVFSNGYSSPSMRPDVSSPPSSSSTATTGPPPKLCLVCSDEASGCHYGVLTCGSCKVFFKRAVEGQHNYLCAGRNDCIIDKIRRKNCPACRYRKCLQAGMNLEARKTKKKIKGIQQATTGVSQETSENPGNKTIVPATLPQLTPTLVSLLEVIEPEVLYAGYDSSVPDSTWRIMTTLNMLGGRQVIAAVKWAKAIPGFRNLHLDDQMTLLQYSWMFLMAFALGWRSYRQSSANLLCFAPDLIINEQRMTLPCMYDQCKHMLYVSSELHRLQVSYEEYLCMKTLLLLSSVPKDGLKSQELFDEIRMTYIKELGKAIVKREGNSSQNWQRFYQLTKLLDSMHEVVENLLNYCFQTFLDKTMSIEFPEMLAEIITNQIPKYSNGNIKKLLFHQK
Chain of Nuclear receptor subfamily 1 group I member 2 (Homo sapiens) (O75469 whole entry, looked up): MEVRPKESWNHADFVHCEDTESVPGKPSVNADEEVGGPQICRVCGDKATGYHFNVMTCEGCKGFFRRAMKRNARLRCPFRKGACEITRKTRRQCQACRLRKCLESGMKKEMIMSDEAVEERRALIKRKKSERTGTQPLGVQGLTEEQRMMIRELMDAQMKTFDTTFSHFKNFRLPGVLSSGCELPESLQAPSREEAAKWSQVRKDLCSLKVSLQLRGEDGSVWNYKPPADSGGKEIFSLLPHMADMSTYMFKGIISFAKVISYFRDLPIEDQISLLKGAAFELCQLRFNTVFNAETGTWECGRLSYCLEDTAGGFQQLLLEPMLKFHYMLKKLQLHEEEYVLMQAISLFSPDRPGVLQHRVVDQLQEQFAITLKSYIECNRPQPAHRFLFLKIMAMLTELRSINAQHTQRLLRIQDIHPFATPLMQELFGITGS

O=C(O)/C=C/C(=O)O
inactive: Potency [1] | Potency [2] | Potency [3] | Potency [4] | Potency [5] | Potency [6] | outcome [7] | Potency [8] | Potency [9] | Potency [10] | Potency [11] | outcome [12] | outcome [13] | Potency [14] | Potency [15] | Potency [16] | Potency [17] | Potency [18] | Potency [19] | Potency [20] | Potency [21] | Potency [22] | Potency [23] | Potency [24] | Potency [25] | Potency [26] | Potency [27] | Potency [28] | Potency [29] | Potency [30] | Potency [31] | Potency [32] | Potency [33] | activity change, positive = activation [34] 4.47% and 1.26% | Potency [35] | Potency [36] | Potency [37] | Potency [38] | Potency [39] | Potency [40] | Potency [41]
